GPT2 inhibitor: inhibitors of human GPT2 alanine aminotransferase. Q8TD30. actives 0.25% (n = 100,000). Recombinant GPT2, coupled pyruvate oxidase/HRP Amplex Red fluorescence. Potency, µM (highest dose often 57.7 µM), inactives show top-dose activity change, negative = inhibition, hits mostly inhibitors; also: potency is read from the fitted curve at half-maximal effect; nearly all actives have a fitted effect of over 60% in size
Target sequence (Q8TD30 whole entry, looked up): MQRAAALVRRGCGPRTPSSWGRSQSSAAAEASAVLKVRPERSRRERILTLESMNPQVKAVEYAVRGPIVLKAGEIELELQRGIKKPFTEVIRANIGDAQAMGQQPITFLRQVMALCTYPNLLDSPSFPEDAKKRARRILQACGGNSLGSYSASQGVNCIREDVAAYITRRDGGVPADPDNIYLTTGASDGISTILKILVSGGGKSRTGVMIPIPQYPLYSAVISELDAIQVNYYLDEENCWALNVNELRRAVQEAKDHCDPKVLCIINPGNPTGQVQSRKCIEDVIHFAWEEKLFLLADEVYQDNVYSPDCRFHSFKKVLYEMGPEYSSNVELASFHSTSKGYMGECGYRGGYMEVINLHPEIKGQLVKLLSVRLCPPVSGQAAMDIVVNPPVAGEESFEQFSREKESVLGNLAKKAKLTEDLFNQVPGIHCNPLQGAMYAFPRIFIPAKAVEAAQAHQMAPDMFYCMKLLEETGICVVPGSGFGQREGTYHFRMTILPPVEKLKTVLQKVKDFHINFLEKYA
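Recombinant GPT2 (10ng/uL) with 250uM a-KG and 2mM L-alanine, 30 min at room temperature, in HEPES pH 7.5 buffer. Pyruvate detected by pyruvate oxidase/HRP/Amplex Red fluorescence after 30 min in the dark; AOA (50uM) as positive control.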
IP6K1 inh: IP6K1 kinase inhibition; Q92551; IP6K1 kinase, ADP-Glo luminescence, 2 h; hits give low values; activity change, % (series mostly up to about 58 µM); actives 0.81% (n = 140,000); in the data active = activity change below about -25%
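ADP-Glo luminescence measures ADP made by human IP6K1 during a 2 h RT reaction with ATP/IP6 (mix at 1.3 mM/130 uM); top library doses 57.5 and 19.1 uM final.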
SNCA expr inhib: inhibitors of alpha-synuclein (SNCA) gene expression; HEK-293 SNCA-luciferase knock-in, luminescence, 24 h; Potency, µM (highest dose often 57.2 µM), without a hit: at the top dose activity change, negative = inhibition, most hits filed as inhibitors; actives 0.17% (n = 140,000); AID 1671194;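 also: potency is read from the fitted curve at half-maximal effect; plate controls were DMSO cells for no effect and cell-free wells for full effect; nearly all actives have a fitted effect of over 45% in size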
SNCA viab count: reduces viability of HEK-293 SNCA reporter cells; Potency, µM (top dose mostly 57.1 µM), for the others: top-dose activity change, negative = cytotoxicity, most hits filed as cytotoxic; actives 0.12% (n = 150,000); HEK-293-SNCA-luc viability, GF-AFC fluorescence, 24 h;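 also: potency is read from the fitted curve at half-maximal effect; 0% = DMSO-treated cells and -100% = medium-only wells without cells; nearly all actives have a fitted effect of over 30% in size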
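Cytotoxicity counterscreen: after 24 h compound treatment of genome-edited SNCA-luciferase HEK-293 cells, live-cell protease substrate GF-AFC read by fluorescence after 30 min; activity scaled between DMSO (0%) and medium-only (-100%), curves Hill-fitted.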
IP6K1 inh cnf: confirmation of human IP6K1 inhibitors; shares compounds with IP6K1 inh; recombinant IP6K1 kinase, ADP-Glo luminescence, 2 h; Potency, µM (highest dose often 49 µM), inactives show at the top dose activity change, negative = inhibition, actives largely listed as inhibitors; actives 13% (n = 1,200); also: potency is read from the fitted curve at half-maximal effect; nearly all actives have a fitted effect of over 65% in size
* hit, by the source's call; i = inactive; ? = inconclusive; nt = no result given; [ ] = remark or other dose. In the library only some 1.1% were active in any assay of this set; here they are far more common. Unless noted, calls follow the shape of the dose curve; as a rule, active = well fitted curve in the direction sought with a large enough effect; inconclusive = small, poorly fitted or top-dose-only effect, or another doubt; inactive = no such curve, though single readings can be large; an effect the other way counts as inactive or inconclusive. Unless noted, % is scaled to controls: 0 for no effect and ±100 for the full control effect.

SMILES | GPT2 inhibitor | IP6K1 inh | SNCA expr inhib | SNCA viab count | IP6K1 inh cnf
Cc1ccc(-c2n[nH]c3c2C(c2ccccc2Cl)N(c2ccc(C(=O)O)cc2)C3=O)cc1 (stereo not given) | nt | -29* | ? | -6% | -18%
COc1ccc(F)cc1-c1cccc(C(=O)NCCNC(=O)Nc2ccccc2F)c1 | nt | -1 | nt | nt | nt
O=C(C1CCCC1)N1CC2(CCN(CC3CCCCC3)C2)Cc2ccccc21 (stereo not given) | i | -1 | -13% | -16% | nt
COCC1CCN(c2ccc(-c3nc(-c4ccccc4C)no3)cn2)C1 (stereo not given) | -22% | 18 | 54% | 7% | nt
Cn1ncc2c(C(=O)N3CCCC3)cc(-c3ccc(C(F)(F)F)cc3)nc21 | nt | -9 | nt | nt | nt
CN1CCOc2c(C(=O)NCc3cccnc3)cc(-c3ccc(N4CCOCC4)cc3)cc21 | -2% | -11 | -24% | 5% | nt
COc1ccc(NC(=O)c2nnn(Cc3ccccc3C)c2N)c(OC)c1 | nt | -27* | ? | -16% | -11%
Cc1ccn2c(Nc3ccc4c(c3)OCCO4)c(-c3cccs3)nc2c1 | nt | -27* | 58% | -13% | -16%
CN1C[C@@H](NC(=O)Nc2ccccc2)C[C@H]1c1nc(-c2ccc(F)cc2)no1 | -3%[88.5 µM] | -10 | -26%[87.6 µM] | -14%[87.6 µM] | nt
Cc1nn(-c2ccccc2)c2c1C(C(C)C)N(C1CCN(C(=O)c3ccccn3)C1)C2=O (stereo not given) | nt | 2 | nt | nt | nt
Cc1ccc(-n2ncc3c(N4CCCCCC4)ncnc32)cc1Cl | nt | 10 | 9% | 2% | nt
c1ccc(Oc2cc3c(cn2)NCCN(Cc2ccsc2)C3)cc1 | i | -29* | 11%[87.6 µM] | 6%[87.6 µM] | -4%
COc1cc(CNC(=O)c2cccc3c2CCN3C(=O)C2CC2)cc(OC)c1 | i | 0 | 2% | 16% | nt
Cc1ccc(-n2ncc(C(=O)Nc3ccc4c(c3)OCCO4)c2C2CCN(C(=O)OC(C)(C)C)CC2)cc1 | nt | -26* | -47% | ? | 11%
Cc1ccc(-c2ccc(=O)n(CCC(=O)NCCc3ccccc3)n2)cc1 | nt | -27* | 22% | 0% | -12%
O=C(Nc1ccc2oc(-c3cccnc3)nc2c1)c1ccccc1F | nt | -30* | 55% | 14% | ?
CCOCCNc1ncnc2c1CN(C1CCCNCC1)C(=O)CN2C (stereo not given) | -8% | -28* | 13% | 5% | -9%
CCC(=O)NCc1cc2c(nc1OC)CN(C1CCCC1)C2=O | 1%[11.5 µM] | -33* | 4% | 18% | -10%
Cc1ccc([S+](=O)([O-])NC2CCN(c3nccc(Nc4ccccc4F)n3)CC2)cc1 | -12% | -3 | 3% | 9%[12.5 µM] | nt
COc1ccc(-c2cccc(C(=O)NCc3ccccc3C(F)(F)F)c2)nn1 | nt | 11 | nt | nt | nt
COc1cccc(CNC(=O)c2ccc3nnc(Cc4ccco4)n3c2)c1 | 3%[88.5 µM] | -33* | 20%[87.6 µM] | 12%[87.6 µM] | ?
CCOC(=O)c1cccc(NS(=O)(=O)c2ccc(-c3coc(C)n3)cc2)c1 | nt | 11 | -8% | -3% | nt
CCC(C(=O)N1CCN(c2cc(Cl)ccc2C)CC1)n1nc(C)n2c(cc3occc32)c1=O (stereo not given) | nt | -26* | -13% | -37% | 2%
CCOC(=O)[C@H]1C[C@]2(CCCCN(CCOC)C2=O)N(C(=O)Cc2ccc(F)cc2)[C@H]1c1ccccc1 | nt | 11 | nt | nt | nt
CCc1nnc(NS(=O)(=O)c2ccc(NC(=S)NC(=O)/C=C/c3ccc(F)cc3)cc2)s1 | i | -29* | nt | -6% | 21µM*
CNC(=O)c1cccc(-c2cnc3[nH]cc(CC(=O)Nc4cccc(F)c4)c3c2)c1 | 4%[88.5 µM] | -8 | -22%[87.6 µM] | -20%[87.6 µM] | nt
C=CCN(Cc1nc(-c2ccccc2)no1)Cc1nccn1C | -5%[11.5 µM] | -38* | 70% | -6% | -12%
COc1ccc(CNC(=O)C2CCN(S(=O)(=O)c3ccc(C)cc3)CC2)cc1 | nt | 16 | -8% | 3% | nt
N#Cc1cccnc1-c1ccc(C(=O)N2CCC(NC(=O)Nc3ccc(Cl)cc3)CC2)cc1 | i | 9 | -23% | -6%[12.5 µM] | nt
O=C(CSc1nc2c(cnn2-c2ccc(F)cc2)c(=O)[nH]1)Nc1ccc(Br)cc1 | nt | -28* | 4% | -2% | -1%
